Experimental data taken from PubChem BioAssay AID588590 (National Center for Advancing Translational Sciences (NCATS), 2011).
Several values for one entry are separate records, joined by “and”; a condition that tells them apart may be missing. Equal values may be shown once. The whole screen tested about 390,000 compounds, of which about 4,000 (1%) were called active. Inconclusive results (about 7%) are left out. Calls come from the whole dose curve; as a rule, active = well fitted inhibition curve with a large enough effect; inconclusive = small, poorly fitted or top-dose-only effect, or another doubt; inactive = no such curve, though single readings can be large or run the other way. The entries come from a sample that favours actives as a whole. Where a structure was tested more than once in an assay, its records may differ in their call.

molecular target: DNA polymerase iota (Homo sapiens) (UniProt Q9UNA4); assay: qHTS for Inhibitors of Polymerase Iota; details: Pol iota fluorescent replication assay, 10 min; series mostly up to 115 µM; activity, negative = inhibition: at the top concentration
Outline: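 Pol iota at 10 nM preincubated 15 min with compounds at room temperature; reaction started with fluorescent substrate, 50 nM final. Fluorescence read kinetically at 0 and 10 min; buffer-only wells as negative control.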
Potency is the fitted concentration of half-maximal effect.

Chain of DNA polymerase iota (Homo sapiens) (Q9UNA4 whole entry, looked up): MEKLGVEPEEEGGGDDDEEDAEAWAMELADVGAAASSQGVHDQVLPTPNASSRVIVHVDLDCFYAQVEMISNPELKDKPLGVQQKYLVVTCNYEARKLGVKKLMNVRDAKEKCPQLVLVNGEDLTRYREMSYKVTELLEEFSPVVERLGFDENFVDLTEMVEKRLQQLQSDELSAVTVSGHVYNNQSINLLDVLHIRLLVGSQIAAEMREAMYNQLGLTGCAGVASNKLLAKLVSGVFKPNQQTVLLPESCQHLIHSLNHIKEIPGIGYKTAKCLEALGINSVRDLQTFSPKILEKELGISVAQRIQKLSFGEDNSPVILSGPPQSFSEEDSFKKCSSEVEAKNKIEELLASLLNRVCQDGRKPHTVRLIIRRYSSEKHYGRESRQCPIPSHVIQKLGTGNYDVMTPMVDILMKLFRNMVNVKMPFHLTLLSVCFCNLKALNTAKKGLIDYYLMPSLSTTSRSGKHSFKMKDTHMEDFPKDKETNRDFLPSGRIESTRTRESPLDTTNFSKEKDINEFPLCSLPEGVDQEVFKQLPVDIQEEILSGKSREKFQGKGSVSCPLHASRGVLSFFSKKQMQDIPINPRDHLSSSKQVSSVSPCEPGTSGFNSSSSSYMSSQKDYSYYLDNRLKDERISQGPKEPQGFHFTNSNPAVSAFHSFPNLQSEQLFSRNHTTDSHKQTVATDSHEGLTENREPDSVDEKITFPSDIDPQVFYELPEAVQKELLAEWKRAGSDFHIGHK

Compound | activity, negative = inhibition | Potency
C=CC1C(OC2OC(CO)C(O)C(O)C2O)OC=C(C(=O)OC)C1CC1CC(=O)CC(CC(=O)CCc2ccc(O)cc2)O1 (stereo unspecified) | 20% (inactive) | –
CCOc1cc2[nH]c(=O)n(Cc3ccc(C(=O)NCCN(CC)CC)cc3)c(=O)c2cc1OCC | 22.6% (inactive) | –
CC1(C)C=Cc2c(ccc(C(=O)/C=C/c3ccccc3)c2O)O1 | -5.38% (inactive) | –
COc1ccccc1CNc1nc2ccc(Cl)cc2n2cnnc12 | 2.76% (inactive) | –
O=C(COC(=O)c1cccc(Br)c1)Nc1cccc2c1C(=O)c1ccccc1C2=O | 52.3% (inactive) | –
CCc1ccccc1NC(=O)N1CCC2(CC1)Oc1ccccc1C(=O)N2Cc1ccccc1F | -3.54% (inactive) | –
COc1ccc(CCNC(=O)c2ccc3c(c2)sc2nc(-c4ccc(C)cc4)cn23)cc1OC | 6.49% (inactive) | –
O=[N+]([O-])c1ccc(C=Nc2ccc(Cl)cc2Cl)s1 | – | 39.8 µM (active)
CN=C1SC(C(=O)O)CC(=O)N1C (stereo unspecified) | – | 89.1 µM (active)
Cc1cccc2cc(CN(Cc3cccs3)C(=S)NCc3ccco3)c(=O)[nH]c12 | 10.6% (inactive) | –
CCN(CC)S(=O)(=O)c1ccc2c(c1)N(CC(=O)NCc1ccccc1)C(=O)CS2 | 13.7% (inactive) | –
COc1ccc(N2C(=O)CC(Nc3ccc(F)cc3)C2=O)c([N+](=O)[O-])c1 (stereo unspecified) | 135% (inactive) | –
CN(C(=O)COC(=O)c1cc(-c2ccco2)nc2ccccc12)C1CCS(=O)(=O)C1 (stereo unspecified) | – | 3.55 µM (active)
Clc1cccc[n+]1CCCC[n+]1ccccc1Cl | 3.89% (inactive) | –
COc1ccc(Cn2c(C(=O)O)c(CNCCc3cccs3)c3ccc(OC)cc32)cc1 | 2.33% (inactive) | –
COC(=O)C1=C(C)NC(=O)/C1=C/c1ccc(CNS(=O)(=O)c2ccc(C)cc2)o1 | 8.35% (inactive) | –
Cc1ccc(C)c(N2CCN(Cc3nnc(-c4ccccc4)o3)CC2)c1 | 20.8% (inactive) | –
COc1ccccc1-c1cc2nc(C)c(CCC(=O)NC3CCCCC3)c(C)n2n1 | 14.6% (inactive) | –
CCOc1ccc(NC(=O)c2ccc(NC(=O)COC(=O)c3ccc(NC(=O)CC#N)cc3)cc2)cc1 | – | 8.91 µM (active)
COC(=O)c1cc2occc2n1Cc1nc(-c2ccc(C)cc2)oc1C | – | inactive
COc1cccc(NC(=O)N2CCN(C(=O)c3nsc4ccccc34)CC2)c1 | 36.9% (inactive) | –
CCOC(=O)C1CCC(CN(Cc2ccc(OC)cc2)S(=O)(=O)c2ccc(F)c(C(=O)Nc3cc(C)ccc3C)c2)CC1 (stereo unspecified) | -12.9% (inactive) | –
O=C(NCCc1ccc(Cl)cc1)c1ccc2c(c1)N(Cc1ccc(F)cc1)C(=O)CS2 | -20.5% (inactive) | –

Compound | activity, negative = inhibition | Potency
O=C(N/N=C/C=C/c1ccco1)c1cccs1 | – | 22.4 µM (active)
CCN1CCN(CCCNC(=O)c2ccc3c(c2)sc2nc(-c4ccc(OC)cc4)cn23)CC1 | 21.9% (inactive) | –
COc1ccc(CNC(=O)c2ccc(NC(=O)N3CC4CCCN4c4ccccc43)cc2)cc1 (stereo unspecified) | 29.1% (inactive) | –
COc1ccc(/C=C/c2ccnc3ccccc23)cc1OC | 3.3% (inactive) | –
O=C(CC1N=C2c3ccccc3N=C(SCc3cccc(Cl)c3)N2C1=O)NCc1ccc2c(c1)OCO2 (stereo unspecified) | -13.6% (inactive) | –
CN(Cc1ccco1)S(=O)(=O)c1nnc(NC(=O)c2ccccc2)s1 | – | inactive and 44.7 µM (active)
C/C=C(\C)C(=O)N1CC2(CC(c3cccc(NC(=O)CCCCC)c3)=NO2)C[C@@H]1C(N)=O (stereo partly specified) | -29.5% (inactive) | –
COc1c(O)cc2oc(-c3ccc(O)c(O)c3)cc(=O)c2c1O | – | 7.94 µM (active)
CCc1cccc(NC(=O)CN(C)S(=O)(=O)c2ccc3[nH]c4c(c3c2)CCCC4)c1 | 1.4% (inactive) | –
COc1ccccc1C(=O)Nc1c(C(=O)Nc2ccc(C)cc2)oc2ccccc12 | 22.7% (inactive) | –
CCOc1ccc(NC(=O)CSc2nnc3c(n2)[nH]c2ccc(S(=O)(=O)N4CCOCC4)cc23)cc1 | 10% (inactive) | –
CN(Cc1ccccc1)C(=O)c1cn(C)c2ccc(S(=O)(=O)N(C)C3CCCCC3)cc2c1=O | 29.5% (inactive) | –
Cc1ccc(C)c2[nH]c(=O)c(CN(Cc3cccnc3)C(=S)NCc3ccco3)cc12 | – | 44.7 µM (active)
Cc1cccc(CN2Cc3cccc4c3[C@H](C=CC4)CC2=S)c1 | 31.4% (inactive) | –
Cc1c(Cl)cccc1NC(=O)N1CCN(C(=O)c2nsc3ccccc23)CC1 | -1.97% (inactive) | –
COc1ccc(CNC(=O)Cn2nnc(-c3ccc(S(C)(=O)=O)cc3)n2)cc1 | -14.7% (inactive) | –
O=C(NCCCN1CCN(c2cccc(Cl)c2)CC1)c1nnc(Cc2ccc(F)cc2Cl)o1 | 8.61% (inactive) | –
Cc1ccc(-c2nn3c(=O)cc(CN4CCN(S(=O)(=O)c5ccc(Cl)cc5)CC4)nc3s2)cc1 | -15.6% (inactive) | –
C=CCc1cccc(/C=N/NC(=O)COc2ccc(-n3cnnn3)cc2)c1O | 27.2% (inactive) | –
O=C(Cn1cnc2ccccc2c1=O)NNC(=O)c1ccccc1F | 85.9% (inactive) | –
Fc1ccc(Nc2nc(SCc3ccccc3Cl)nc3ccccc23)cc1 | – | 79.4 µM (active)
COc1cccc(NC(=O)c2ccc3nc(CCc4ccccc4)oc3c2)c1 | 0.161% (inactive) | –
CCOC(=O)c1c(NC(=O)Cc2coc3ccc(CC)cc23)sc2c1CCC2 | 20.1% (inactive) | –
